Screening results (PubChem)
HttQ103 aggreg: inhibitors of mutant huntingtin aggregate formation in PC12 cells | Potency, µM (doses to about 46.1 µM), inactives show at the top dose activity change, negative = inhibition, most hits filed as inhibitors | 220,000 tested, 1.1% active | PC12 HttQ103-GFP aggregates, Acumen cytometry, 40 h; further: potency means the concentration at half of the fitted maximal effect; on the % scale 0 is the no-effect control and ±100 the full control effect; nearly all actives have a fitted effect of over 60% in size
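Huntingtin Q103 exon 1–GFP aggregates in induced PC12 cells (100 nM tebufenozide) were quantified by cytometry from lysates, with compounds dosed in titration.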
HTT cytoprotect: cytoprotection in Huntington HTT-Q103 PC12 cell model. PC12 HTT-Q103 induced, cytoprotection, ATP luminescence, 40 h. Potency, µM (titrated, usually from 56.4 µM), for the others: cytoprotection (ATP increase), actives largely listed as activators. 230,000 tested, 0.14% active. AID 1471; further: potency means the concentration at half of the fitted maximal effect; % of control where 0% means no effect; nearly all actives have a fitted effect of over 45% in size
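Compounds were screened for protection of PC12 cells against cell death after tebufenozide induction (100 nM final) of mutant Huntingtin exon 1 (Q103) fused to GFP.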
HPGD block: HPGD (human) dehydrogenase inhibition | Potency, µM, inactives show top-dose activity change, negative = inhibition, hits mostly inhibitors | AID 894 | P15428 | purified HPGD, NADH fluorescence kinetic, PGE2 substrate | 150,000 tested, 4.3% active; active means well fitted inhibition curve with a large enough effect, not every such curve was filed as active; inconclusive means small, poorly fitted or top-dose-only effect, or another doubt; inactive means no such curve, though single readings can be large or run the other way; further: potency means the concentration at half of the fitted maximal effect; on the % scale 0 is the no-effect control and ±100 the full control effect
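NADH formation kinetics: reaction with 30 uM PGE2 and 1 mM NAD+ (final), 20 nM enzyme, Tris-HCl pH 8 with Tween 20, after 15 min compound preincubation at room temperature. Fluorescence change, last versus first of five reads.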
PNC inhibitor: inhibitors of perinucleolar compartment assembly | activity change (PNC), negative = inhibition, % at 10 µM | 140,000 tested, 3.1% active | PC3M PTB-GFP, PNC prevalence imaging, 16 h; stronger effect = lower value | AID 2417;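 active means readout at or below -70, meaning at least 70% loss of cells showing the perinucleolar compartment, a nuclear body marking cancer cells; inconclusive means readout between -30 and a set limit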;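 further: plate controls were DMSO wells for no effect and camptothecin positive control wells for full effect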
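Read-out is percentage of cells bearing a perinucleolar compartment, from automated 20x imaging of fixed, Hoechst-stained PC3M PTB-GFP cells. Cells were seeded 4 h, then exposed 16 h to compound (23 nl of library stock) in duplicate plates.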
ALDH1A1 block: blocks purified human ALDH1A1 activity. P00352. Purified ALDH1A1, NADH fluorescence, propionaldehyde substrate. Potency, µM (doses to about 75.3 µM), inactives show at the top dose activity, negative = inhibition, actives largely listed as inhibitors. 220,000 tested, 7.3% active. AID 1030; active means well fitted inhibition curve with a large enough effect, not every such curve was filed as active; inconclusive means small, poorly fitted or top-dose-only effect, or another doubt; inactive means no such curve, though single readings can be large or run the other way;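 further: potency means the concentration at half of the fitted maximal effect; plate controls were no enzyme wells and a reference inhibitor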
CBFb-RUNX1 inh: CBF-beta/RUNX1 interaction disruption | Q01196+Q13951 | AlphaScreen CBFb-His/RUNX1-biotin binding, biochemical | Potency, µM (doses to about 59.8 µM), inactives show top-dose activity, negative = inhibition, most hits filed as inhibitors | 230,000 tested, under 10 active | AID 1477; further: % of control where 0% means no effect
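Proteins preincubated together for 20 min at RT before compound addition; 15 min later, nickel and streptavidin beads were added and left 90 min prior to AlphaScreen measurement.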
Starred values were filed as active, the others as inactive; [ ] = another dose, or the depositor's remark. Sampled rows, rich in hits. Any-hit rate of the full collection: about 11%. Unless noted, the call rests on the fitted dose curve; in most records, active means well fitted curve in the direction sought with a large enough effect; inconclusive means small, poorly fitted or top-dose-only effect, or another doubt; inactive means no such curve, though single readings can be large; an effect the other way counts as inactive or inconclusive.

O=C(c1ccncc1)c1ccc(NS(=O)(=O)c2ccc(Br)s2)cc1 was read as HttQ103 aggreg inconclusive, HTT cytoprotect -43%, HPGD block 28µM*, PNC inhibitor 0, ALDH1A1 block 18% and CBFb-RUNX1 inh 4%.
For COCCn1nnnc1CN1CCSCC1 the results were HttQ103 aggreg 1%[9.22 µM], HTT cytoprotect 2%[10 µM], ALDH1A1 block 6% and CBFb-RUNX1 inh 2%.
`Cc1cc(/C=N/NC(N)=S)c(C)n1-c1ccc(Cl)c(Cl)c1` gave HttQ103 aggreg inconclusive, HPGD block inconclusive, PNC inhibitor 46, ALDH1A1 block 16µM* and CBFb-RUNX1 inh inconclusive.
`CCOc1ccc(NC2=CC(=O)CC(c3ccco3)C2)cc1` (stereo not drawn) gave HttQ103 aggreg -2%[9.22 µM], HTT cytoprotect 8%[10 µM], ALDH1A1 block -11% and CBFb-RUNX1 inh -7%.
COC(=O)c1ccc(C#Cc2ccccc2)o1 was read as HttQ103 aggreg 19%[9.22 µM], HTT cytoprotect 14%[10 µM], ALDH1A1 block inconclusive and CBFb-RUNX1 inh 20%.
For CCN(CC)C(=O)c1sc(NC(=O)C(Sc2ccccc2)c2ccccc2)c(C(=O)OC(C)C)c1C (stereo not drawn) the results were HttQ103 aggreg inconclusive, HTT cytoprotect -16%, HPGD block -21%, PNC inhibitor 11, ALDH1A1 block -15% and CBFb-RUNX1 inh -3%.
For CCCCc1ccc(Nc2nc(CCC)cc(=O)[nH]2)cc1 the results were HttQ103 aggreg 35µM*, HTT cytoprotect 20%[1.9 µM], HPGD block inconclusive, PNC inhibitor -20, ALDH1A1 block -13% and CBFb-RUNX1 inh 9%.
Screening COC(=O)C1=C(C(=O)OC)[C@@H]2N(C)c3ccc(OC)cc3[C@@]23C[C@@H](C(=O)OC)N(S(=O)(=O)c2c(C)noc2C)C3=N1 returned HTT cytoprotect 10%[10 µM], HPGD block -5%, ALDH1A1 block 7%[13.5 µM] and CBFb-RUNX1 inh -2%[13.1 µM].
Screening O=C(O)CCCCCNC(=O)c1cccc(Br)c1 returned HttQ103 aggreg 16%, HTT cytoprotect -3%, HPGD block -10%, PNC inhibitor 27, ALDH1A1 block 10% and CBFb-RUNX1 inh 2%.
`COc1cccc2c1C(=O)c1c(O)c3c(c(O)c1C2=O)C[C@](O)(C(=O)CO)C[C@@H]3O[C@H]1C[C@H](N)[C@@H](O)[C@H](C)O1` gave HttQ103 aggreg -3% and HTT cytoprotect -26%.
Screening C=CCSC1=C(C#N)C(c2ccccc2C)CC(=O)N1 (stereo not drawn) returned HttQ103 aggreg -2%, HTT cytoprotect 7%[10 µM], HPGD block -13%, PNC inhibitor -19, ALDH1A1 block inconclusive and CBFb-RUNX1 inh 7%.
Screening NC(=O)N/N=C/c1ccc(OCc2cccc(Cl)c2)cc1 returned HttQ103 aggreg 33%, HTT cytoprotect 24%, ALDH1A1 block 11% and CBFb-RUNX1 inh -1%.
`CCOc1cc(CN2CCN(c3ccc(C(C)=O)cc3)CC2)ccc1OC` gave HttQ103 aggreg -14%, HTT cytoprotect -30%, HPGD block -9%, PNC inhibitor -25, ALDH1A1 block 18µM* and CBFb-RUNX1 inh -1%.
For O=C1Nc2ccc(I)cc2/C1=C/c1cc(Br)c(O)c(Br)c1 the results were HTT cytoprotect -15%, HPGD block 3.5µM*, ALDH1A1 block -7% and CBFb-RUNX1 inh inconclusive.
For O=C(c1ccco1)c1nc2c(n1O)CCCCC2 the results were HttQ103 aggreg 19%[9.22 µM], HTT cytoprotect 3%, HPGD block -10%, PNC inhibitor inconclusive, ALDH1A1 block 0% and CBFb-RUNX1 inh 4%.
For CCOc1cc(/C=C2\C(=O)N(c3ccc(C(N)=O)cc3)N=C2C)ccc1OC(=O)c1cccs1 the results were HttQ103 aggreg 9%, HTT cytoprotect -32%, HPGD block 7.1µM*, PNC inhibitor 12, ALDH1A1 block 0.71µM* and CBFb-RUNX1 inh inconclusive.
Screening CCOC(=O)c1sc2nc3n(c(=O)c2c1C)CCC3 returned HttQ103 aggreg 8%, HTT cytoprotect 20%[10 µM], HPGD block -11%, PNC inhibitor 24, ALDH1A1 block -11% and CBFb-RUNX1 inh 10%.
For COc1ccccc1N(C1=NCCCS1)S(=O)(=O)c1ccc(C(C)(C)C)cc1 the results were HttQ103 aggreg 6%[9.22 µM], HTT cytoprotect -2%[10 µM], ALDH1A1 block 0.22µM* and CBFb-RUNX1 inh 5%.
